The supplement of paper PMC11732987, “Enantioselective OTUD7B fragment discovery through chemoproteomics screening and high-throughput optimisation” (Communications Chemistry, 2025)

Experiments:
Assay in all cases: log2 ratio of Biotin-Ahx-Ub-VS probe labelling (fragment/DMSO); higher = less target engagement (more negative = stronger competition), active = hit call of the paper (q ≤ 0.05, log2 ratio ≤ -1)
Settings in all cases: compound concentration: 200 uM; treatment time: 3 h
[1] = target: T1, USP42 (UniProt Q9H9J4)
T1 sequence (whole entry): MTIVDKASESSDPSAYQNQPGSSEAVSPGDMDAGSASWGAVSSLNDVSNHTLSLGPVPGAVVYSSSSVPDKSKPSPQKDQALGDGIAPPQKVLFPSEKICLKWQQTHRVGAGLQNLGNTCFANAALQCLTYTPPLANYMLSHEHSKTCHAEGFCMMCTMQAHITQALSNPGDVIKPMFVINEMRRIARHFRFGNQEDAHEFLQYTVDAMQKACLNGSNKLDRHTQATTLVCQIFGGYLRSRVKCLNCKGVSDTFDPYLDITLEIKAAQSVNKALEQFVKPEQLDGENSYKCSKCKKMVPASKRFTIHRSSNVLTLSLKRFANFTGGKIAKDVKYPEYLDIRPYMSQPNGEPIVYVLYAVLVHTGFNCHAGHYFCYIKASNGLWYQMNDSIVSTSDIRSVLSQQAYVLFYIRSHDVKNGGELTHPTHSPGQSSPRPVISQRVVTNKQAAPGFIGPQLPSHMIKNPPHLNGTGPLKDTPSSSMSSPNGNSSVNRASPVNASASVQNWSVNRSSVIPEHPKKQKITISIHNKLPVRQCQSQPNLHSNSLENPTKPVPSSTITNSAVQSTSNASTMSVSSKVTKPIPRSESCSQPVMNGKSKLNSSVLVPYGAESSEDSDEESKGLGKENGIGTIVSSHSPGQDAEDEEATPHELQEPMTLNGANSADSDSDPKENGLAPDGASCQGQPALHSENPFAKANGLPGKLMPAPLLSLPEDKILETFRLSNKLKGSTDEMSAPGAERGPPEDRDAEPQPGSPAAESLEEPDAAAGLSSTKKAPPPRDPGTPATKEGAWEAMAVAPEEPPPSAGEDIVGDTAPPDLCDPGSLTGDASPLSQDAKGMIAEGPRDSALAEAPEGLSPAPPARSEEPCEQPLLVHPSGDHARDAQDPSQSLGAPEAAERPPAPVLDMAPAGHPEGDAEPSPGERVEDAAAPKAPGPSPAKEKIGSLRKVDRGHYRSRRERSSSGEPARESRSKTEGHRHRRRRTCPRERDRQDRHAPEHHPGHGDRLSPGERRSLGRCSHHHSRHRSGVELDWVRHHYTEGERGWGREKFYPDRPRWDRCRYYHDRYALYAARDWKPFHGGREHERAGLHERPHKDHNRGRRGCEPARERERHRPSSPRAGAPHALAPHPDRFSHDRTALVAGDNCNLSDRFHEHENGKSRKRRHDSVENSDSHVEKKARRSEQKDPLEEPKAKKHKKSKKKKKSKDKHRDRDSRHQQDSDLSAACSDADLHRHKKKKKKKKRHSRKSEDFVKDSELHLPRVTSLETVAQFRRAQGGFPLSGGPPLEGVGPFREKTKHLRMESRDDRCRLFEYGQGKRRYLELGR
Outline: (§1)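 Lysate from HEK293T cells, 495 µg per sample in Tris/CHAPS/IGEPAL buffer with protease inhibitors, was treated for 3 h in triplicate with fragment at 200 µM or vehicle. Biotin-Ahx-Ub-VS was next added at 0.5 µM final for 1 h. The labelled DUBs were enriched with NeutrAvidin, digested with LysC and trypsin, and run by diaPASEF LC-MS/MS, with values given as average log2 fragment/vehicle ratios by unpaired t-test on global-median-normalised Spectronaut quantities of proteins with ≥2 unique peptides.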

[2] = target: USP46 (UniProt P62068)
Outline: as §1

[3] = target: T2, USP47 (UniProt Q96K76)
T2 sequence (whole entry): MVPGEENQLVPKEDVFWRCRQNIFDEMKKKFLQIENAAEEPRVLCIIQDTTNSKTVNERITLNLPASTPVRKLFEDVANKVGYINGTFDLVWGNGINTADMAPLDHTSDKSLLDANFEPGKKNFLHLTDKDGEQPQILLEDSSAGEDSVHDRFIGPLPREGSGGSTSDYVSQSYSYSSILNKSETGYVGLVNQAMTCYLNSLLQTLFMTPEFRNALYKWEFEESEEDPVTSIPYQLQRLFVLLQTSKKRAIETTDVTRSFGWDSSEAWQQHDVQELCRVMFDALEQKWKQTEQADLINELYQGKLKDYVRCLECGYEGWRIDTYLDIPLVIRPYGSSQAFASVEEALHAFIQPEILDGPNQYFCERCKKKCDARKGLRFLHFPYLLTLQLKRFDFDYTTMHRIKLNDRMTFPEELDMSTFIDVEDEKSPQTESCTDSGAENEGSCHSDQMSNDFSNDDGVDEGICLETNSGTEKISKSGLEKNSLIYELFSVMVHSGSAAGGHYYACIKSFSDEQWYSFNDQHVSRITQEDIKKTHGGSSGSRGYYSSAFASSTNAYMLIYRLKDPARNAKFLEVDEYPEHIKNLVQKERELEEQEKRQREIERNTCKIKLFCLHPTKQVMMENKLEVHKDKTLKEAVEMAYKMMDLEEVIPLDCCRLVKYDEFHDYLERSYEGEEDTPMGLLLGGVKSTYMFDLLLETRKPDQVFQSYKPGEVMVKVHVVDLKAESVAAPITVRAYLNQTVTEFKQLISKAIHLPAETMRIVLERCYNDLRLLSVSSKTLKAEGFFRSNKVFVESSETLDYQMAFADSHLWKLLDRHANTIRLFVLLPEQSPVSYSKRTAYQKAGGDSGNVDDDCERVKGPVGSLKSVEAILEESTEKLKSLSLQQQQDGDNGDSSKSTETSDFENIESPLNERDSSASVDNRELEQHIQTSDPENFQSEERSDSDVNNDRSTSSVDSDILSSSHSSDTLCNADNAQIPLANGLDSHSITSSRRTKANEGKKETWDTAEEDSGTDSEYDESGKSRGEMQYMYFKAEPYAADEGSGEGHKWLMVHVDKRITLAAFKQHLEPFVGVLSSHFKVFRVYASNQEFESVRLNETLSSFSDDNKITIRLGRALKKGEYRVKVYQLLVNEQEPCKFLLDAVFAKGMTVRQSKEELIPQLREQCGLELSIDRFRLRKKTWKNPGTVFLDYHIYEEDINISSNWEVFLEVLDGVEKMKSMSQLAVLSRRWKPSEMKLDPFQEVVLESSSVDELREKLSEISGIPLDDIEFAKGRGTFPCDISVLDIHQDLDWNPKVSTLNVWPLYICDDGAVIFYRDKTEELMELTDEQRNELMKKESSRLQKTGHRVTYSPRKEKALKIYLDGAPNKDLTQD
Outline: as §1

[4] = target: T3, USP48 (UniProt Q86UV5)
T3 sequence (whole entry): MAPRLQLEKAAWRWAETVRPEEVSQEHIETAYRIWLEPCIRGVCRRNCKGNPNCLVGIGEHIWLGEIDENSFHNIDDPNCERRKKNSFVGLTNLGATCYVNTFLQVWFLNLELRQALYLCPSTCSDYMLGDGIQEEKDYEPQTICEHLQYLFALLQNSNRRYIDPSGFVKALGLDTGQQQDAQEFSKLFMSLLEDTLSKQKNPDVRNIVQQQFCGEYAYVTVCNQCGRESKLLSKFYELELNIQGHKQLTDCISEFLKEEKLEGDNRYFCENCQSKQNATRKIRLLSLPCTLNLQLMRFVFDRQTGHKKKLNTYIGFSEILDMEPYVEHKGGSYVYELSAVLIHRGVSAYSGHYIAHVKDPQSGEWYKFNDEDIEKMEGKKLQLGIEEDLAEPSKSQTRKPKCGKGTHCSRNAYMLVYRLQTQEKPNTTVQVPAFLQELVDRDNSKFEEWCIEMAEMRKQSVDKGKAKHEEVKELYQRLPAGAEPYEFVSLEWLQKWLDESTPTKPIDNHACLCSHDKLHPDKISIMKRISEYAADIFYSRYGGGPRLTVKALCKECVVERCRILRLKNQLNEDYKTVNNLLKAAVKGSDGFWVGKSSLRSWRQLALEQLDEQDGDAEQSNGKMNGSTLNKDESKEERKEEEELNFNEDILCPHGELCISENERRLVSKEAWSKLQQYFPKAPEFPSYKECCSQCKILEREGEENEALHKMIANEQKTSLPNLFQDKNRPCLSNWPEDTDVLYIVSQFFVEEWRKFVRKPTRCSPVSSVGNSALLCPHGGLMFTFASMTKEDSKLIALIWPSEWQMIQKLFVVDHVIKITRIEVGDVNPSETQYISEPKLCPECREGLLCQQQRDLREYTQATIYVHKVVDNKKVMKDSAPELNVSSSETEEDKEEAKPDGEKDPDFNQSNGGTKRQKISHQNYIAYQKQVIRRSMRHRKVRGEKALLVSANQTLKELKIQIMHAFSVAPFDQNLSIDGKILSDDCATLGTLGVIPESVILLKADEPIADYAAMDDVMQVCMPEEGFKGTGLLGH
Outline: as §1

[5] = target: T4, USP5 (UniProt P45974)
T4 sequence (whole entry): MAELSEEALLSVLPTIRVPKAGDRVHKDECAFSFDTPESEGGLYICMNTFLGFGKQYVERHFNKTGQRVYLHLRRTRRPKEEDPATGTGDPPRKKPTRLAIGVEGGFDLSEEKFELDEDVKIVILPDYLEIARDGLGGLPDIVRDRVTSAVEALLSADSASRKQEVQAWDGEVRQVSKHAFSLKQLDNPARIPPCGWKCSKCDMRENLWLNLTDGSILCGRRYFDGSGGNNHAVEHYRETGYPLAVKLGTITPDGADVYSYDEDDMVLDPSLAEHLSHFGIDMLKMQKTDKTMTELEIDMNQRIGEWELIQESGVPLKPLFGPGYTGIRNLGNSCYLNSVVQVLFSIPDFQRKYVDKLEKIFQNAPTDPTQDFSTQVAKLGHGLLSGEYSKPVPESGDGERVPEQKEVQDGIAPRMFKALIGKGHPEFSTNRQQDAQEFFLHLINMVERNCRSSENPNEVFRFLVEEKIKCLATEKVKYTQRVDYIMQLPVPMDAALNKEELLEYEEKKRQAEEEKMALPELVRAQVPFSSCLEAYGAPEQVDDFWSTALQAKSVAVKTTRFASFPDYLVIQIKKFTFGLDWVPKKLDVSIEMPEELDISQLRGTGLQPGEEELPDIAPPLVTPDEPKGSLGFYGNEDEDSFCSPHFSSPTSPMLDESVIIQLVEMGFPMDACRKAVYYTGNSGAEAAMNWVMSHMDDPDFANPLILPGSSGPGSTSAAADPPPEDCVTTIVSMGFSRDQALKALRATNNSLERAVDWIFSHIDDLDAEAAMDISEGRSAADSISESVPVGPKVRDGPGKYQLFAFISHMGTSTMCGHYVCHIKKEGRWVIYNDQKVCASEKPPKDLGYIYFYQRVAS
Outline: as §1

[6] = target: USP54 (UniProt Q70EL1)
Outline: as §1

[7] = target: USP7 (UniProt Q93009)
Outline: as §1

[8] = target: T5, USP8 (UniProt P40818)
T5 sequence (whole entry): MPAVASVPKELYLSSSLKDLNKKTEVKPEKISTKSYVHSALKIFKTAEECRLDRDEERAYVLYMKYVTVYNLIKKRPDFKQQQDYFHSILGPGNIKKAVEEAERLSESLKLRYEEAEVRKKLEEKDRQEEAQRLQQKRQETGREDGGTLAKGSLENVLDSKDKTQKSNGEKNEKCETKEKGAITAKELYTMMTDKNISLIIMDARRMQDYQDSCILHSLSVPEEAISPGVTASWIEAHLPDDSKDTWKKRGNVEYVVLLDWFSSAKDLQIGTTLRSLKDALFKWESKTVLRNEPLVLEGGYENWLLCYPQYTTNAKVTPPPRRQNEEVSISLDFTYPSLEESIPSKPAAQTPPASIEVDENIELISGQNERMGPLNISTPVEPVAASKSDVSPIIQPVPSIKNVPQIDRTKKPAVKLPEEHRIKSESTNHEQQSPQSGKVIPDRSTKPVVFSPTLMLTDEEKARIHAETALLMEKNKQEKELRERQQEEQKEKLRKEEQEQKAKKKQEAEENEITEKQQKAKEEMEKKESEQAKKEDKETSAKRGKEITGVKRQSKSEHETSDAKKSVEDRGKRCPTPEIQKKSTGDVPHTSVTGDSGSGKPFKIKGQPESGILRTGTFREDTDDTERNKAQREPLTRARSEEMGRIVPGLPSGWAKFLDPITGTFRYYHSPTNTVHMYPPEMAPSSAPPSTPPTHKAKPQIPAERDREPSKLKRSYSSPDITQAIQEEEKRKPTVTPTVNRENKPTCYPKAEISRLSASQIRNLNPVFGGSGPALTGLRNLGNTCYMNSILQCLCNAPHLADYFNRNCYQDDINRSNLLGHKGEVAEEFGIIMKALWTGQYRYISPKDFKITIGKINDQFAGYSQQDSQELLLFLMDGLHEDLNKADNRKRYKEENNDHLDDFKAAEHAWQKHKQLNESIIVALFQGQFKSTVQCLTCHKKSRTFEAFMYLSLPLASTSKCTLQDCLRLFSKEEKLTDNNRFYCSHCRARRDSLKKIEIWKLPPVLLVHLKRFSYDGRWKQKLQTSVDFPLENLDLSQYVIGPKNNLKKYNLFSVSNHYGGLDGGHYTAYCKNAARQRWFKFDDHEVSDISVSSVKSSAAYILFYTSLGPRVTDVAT
Outline: as §1

[9] = target: USP9X (UniProt Q93008)
Outline: as §1

[10] = target: UniProt O00487
Outline: as §1

Measured: log2 ratio of Biotin-Ahx-Ub-VS probe labelling

Sequence of UniProt O00487 (O00487 whole entry): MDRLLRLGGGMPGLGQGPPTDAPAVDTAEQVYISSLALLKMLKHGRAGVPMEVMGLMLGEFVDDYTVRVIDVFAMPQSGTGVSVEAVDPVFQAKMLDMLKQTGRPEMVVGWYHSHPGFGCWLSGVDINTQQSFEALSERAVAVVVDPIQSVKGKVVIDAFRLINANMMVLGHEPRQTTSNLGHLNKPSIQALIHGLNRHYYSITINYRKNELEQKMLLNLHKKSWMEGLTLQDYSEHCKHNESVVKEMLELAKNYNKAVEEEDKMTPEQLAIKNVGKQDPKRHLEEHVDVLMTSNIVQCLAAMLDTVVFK
Sequence of USP54 (Q70EL1 whole entry): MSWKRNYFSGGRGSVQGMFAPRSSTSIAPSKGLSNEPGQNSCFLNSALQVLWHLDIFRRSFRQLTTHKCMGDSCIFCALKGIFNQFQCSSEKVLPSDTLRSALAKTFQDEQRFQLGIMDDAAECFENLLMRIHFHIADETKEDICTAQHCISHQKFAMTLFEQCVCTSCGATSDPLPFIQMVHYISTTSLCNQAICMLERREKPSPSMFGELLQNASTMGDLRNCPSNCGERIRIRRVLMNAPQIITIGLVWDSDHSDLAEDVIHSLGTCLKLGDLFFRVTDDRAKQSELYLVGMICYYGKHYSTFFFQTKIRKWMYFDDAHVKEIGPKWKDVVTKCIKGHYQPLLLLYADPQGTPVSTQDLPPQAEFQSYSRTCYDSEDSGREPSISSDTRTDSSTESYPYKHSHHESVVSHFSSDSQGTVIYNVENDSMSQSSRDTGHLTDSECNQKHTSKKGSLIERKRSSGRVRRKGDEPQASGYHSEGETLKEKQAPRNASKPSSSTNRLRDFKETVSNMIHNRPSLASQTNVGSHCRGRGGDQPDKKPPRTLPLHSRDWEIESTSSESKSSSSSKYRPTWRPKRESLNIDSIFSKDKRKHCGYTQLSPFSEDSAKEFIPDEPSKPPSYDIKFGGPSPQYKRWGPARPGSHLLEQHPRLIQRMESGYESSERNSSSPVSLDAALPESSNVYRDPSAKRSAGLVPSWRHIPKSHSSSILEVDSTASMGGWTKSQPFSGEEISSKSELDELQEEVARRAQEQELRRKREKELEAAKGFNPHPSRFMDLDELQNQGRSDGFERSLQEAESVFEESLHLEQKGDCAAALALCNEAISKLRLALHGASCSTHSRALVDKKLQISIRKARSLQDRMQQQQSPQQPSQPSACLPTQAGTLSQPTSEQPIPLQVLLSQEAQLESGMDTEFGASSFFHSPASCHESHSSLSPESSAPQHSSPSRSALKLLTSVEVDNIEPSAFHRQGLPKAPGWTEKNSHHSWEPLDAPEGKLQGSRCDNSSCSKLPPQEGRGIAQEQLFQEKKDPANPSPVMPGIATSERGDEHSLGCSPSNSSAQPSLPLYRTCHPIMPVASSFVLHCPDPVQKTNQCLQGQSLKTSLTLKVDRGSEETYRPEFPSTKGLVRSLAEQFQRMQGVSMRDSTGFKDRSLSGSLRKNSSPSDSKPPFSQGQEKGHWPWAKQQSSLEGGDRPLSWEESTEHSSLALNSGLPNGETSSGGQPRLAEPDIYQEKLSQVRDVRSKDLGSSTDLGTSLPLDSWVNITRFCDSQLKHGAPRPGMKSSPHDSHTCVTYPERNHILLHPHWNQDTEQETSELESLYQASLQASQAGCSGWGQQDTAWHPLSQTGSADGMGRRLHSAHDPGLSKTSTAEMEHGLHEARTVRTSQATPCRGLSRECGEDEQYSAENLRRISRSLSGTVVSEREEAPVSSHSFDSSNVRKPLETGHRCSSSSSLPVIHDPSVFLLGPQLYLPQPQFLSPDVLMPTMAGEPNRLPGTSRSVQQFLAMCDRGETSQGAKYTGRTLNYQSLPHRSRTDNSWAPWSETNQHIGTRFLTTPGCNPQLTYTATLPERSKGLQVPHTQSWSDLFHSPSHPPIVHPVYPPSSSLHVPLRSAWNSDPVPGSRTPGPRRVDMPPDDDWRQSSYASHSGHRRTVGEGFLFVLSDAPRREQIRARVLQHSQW
Sequence of USP46 (P62068 whole entry): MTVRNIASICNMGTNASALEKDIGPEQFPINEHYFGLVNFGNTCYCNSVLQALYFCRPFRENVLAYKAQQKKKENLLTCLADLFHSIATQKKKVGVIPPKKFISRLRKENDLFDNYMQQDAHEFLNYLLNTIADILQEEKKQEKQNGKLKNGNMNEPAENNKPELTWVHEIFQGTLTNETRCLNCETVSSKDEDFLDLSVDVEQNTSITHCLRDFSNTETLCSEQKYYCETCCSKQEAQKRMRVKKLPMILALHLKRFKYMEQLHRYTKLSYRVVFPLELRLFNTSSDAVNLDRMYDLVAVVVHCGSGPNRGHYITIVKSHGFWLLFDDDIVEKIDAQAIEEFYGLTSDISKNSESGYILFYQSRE
Sequence of USP9X (Q93008 whole entry): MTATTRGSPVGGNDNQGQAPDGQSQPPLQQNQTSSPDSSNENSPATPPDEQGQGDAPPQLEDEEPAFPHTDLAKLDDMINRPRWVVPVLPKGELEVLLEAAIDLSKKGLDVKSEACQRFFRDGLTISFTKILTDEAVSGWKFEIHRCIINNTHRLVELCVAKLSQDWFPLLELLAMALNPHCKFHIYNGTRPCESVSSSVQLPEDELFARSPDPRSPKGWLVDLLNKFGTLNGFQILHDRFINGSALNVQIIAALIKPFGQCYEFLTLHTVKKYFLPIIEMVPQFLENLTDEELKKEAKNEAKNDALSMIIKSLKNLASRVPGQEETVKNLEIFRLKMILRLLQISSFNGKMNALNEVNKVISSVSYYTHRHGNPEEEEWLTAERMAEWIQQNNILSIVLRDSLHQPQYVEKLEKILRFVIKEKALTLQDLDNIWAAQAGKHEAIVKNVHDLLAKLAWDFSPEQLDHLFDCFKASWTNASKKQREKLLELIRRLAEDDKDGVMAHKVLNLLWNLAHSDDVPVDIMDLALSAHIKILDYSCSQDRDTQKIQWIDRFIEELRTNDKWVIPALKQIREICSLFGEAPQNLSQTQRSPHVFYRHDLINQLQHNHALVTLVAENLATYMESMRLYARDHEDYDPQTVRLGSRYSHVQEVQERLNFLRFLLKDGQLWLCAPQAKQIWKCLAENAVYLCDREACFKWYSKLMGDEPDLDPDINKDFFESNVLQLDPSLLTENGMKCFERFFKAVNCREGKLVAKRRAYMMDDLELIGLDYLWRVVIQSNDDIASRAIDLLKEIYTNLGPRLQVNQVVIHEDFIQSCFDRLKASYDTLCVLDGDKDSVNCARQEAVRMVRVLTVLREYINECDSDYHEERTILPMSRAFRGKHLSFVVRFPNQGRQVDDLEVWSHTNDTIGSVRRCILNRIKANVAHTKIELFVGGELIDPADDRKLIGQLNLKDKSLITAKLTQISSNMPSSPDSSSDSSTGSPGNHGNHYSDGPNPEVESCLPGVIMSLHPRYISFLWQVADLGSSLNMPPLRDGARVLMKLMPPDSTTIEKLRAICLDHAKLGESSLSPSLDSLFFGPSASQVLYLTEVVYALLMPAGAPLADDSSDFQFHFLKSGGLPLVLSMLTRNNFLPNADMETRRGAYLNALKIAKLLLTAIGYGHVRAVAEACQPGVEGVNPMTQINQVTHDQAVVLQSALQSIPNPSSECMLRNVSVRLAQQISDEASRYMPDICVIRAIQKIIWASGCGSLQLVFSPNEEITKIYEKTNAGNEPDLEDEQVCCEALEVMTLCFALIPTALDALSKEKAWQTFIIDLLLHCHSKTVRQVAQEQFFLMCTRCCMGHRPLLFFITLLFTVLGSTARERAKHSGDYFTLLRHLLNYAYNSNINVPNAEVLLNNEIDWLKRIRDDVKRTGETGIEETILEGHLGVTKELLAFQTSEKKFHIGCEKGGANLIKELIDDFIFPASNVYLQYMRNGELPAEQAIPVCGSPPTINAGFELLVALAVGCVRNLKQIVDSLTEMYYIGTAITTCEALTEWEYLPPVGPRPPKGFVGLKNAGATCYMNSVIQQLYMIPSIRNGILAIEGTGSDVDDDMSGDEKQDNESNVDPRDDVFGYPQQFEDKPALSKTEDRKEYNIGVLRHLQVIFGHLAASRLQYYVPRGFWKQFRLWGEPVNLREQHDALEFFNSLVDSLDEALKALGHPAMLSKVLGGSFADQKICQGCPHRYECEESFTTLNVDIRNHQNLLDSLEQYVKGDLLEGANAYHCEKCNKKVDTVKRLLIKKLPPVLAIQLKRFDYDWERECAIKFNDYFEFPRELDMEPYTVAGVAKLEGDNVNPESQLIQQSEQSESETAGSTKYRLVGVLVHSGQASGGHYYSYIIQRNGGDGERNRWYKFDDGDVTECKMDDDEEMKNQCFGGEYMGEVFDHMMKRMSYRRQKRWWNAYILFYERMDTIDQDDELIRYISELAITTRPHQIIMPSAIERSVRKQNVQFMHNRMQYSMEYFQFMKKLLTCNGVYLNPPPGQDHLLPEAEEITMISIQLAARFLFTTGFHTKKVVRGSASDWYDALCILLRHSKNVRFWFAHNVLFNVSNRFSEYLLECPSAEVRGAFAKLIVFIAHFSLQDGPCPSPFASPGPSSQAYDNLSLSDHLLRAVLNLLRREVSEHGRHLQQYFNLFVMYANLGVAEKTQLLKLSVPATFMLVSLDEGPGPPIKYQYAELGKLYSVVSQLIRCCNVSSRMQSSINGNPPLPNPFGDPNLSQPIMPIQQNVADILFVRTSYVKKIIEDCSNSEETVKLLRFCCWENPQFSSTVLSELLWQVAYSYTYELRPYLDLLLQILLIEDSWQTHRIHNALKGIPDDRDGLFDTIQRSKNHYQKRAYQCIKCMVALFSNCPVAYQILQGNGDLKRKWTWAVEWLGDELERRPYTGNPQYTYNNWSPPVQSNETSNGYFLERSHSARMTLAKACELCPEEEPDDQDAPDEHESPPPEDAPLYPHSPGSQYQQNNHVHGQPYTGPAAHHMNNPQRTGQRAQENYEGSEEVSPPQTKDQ

Cl.O=C(CCl)N1CCC(n2nc3ccccc3n2)CC1
active: [7] -1.88
inactive: [1] 0.181 | [2] -0.321 | [3] -0.894 | [4] -0.485 | [5] -0.467 | [6] -0.186 | [8] -0.518 | [9] -0.485 | [10] -0.114

Cc1nc(CN2CCN(C(=O)CCl)CC2)cs1
inactive: [1] 0.251 | [2] -0.246 | [3] -0.236 | [4] -0.0313 | [5] -0.643 | [6] -0.00411 | [7] -0.473 | [8] -0.444 | [9] -0.168 | [10] -0.171

O=C(CCl)Nc1cccc(C(=O)N2CCSCC2)c1
inactive: [1] 0.397 | [2] -0.00544 | [3] 0.175 | [4] -0.0892 | [5] -0.171 | [6] -0.177 | [7] -0.299 | [8] -0.00928 | [9] -0.091 | [10] 0.0356

Cc1ccccc1CN(C)C(=O)CCl
inactive: [1] -0.263 | [2] -0.653 | [3] -1 | [4] -0.83 | [5] -0.152 | [6] 1.1 | [8] -0.825 | [9] -0.836 | [10] -0.14
active: [7] -1.57
